PubChem BioAssay AID1159580 (chemical genetic matrix, 2015)
Values joined by “and” are separate entries in the source; they are usually repeats but may differ in a detail not shown here. Equal entries are not always repeated. In all, about 5,500 compounds went through this assay and about 2,000 (36%) were called active. About 18% were inconclusive and are not listed. No stated cut-off is given here; in the data, active means normalized growth mostly below about 0.91 (no sharp cut-off); inconclusive means no clear call, values can overlap the other calls; inactive means mostly above about 0.92. This is one part of the list.

Assay: chemical genetic growth profiling, strain panel (AID 1159580);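 further: tested at 20 µM; growth read once vehicle control cultures reached saturation at 30 °C; 1 = growth at the plate median or of vehicle wells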
Details: S. cerevisiae deletion strains, growth OD

Measured: normalized growth

CCN(CC)C(=O)c1cccc(C)c1
inactive: locus YAL013W, strain DEP1, stronger effect = lower value 1 | locus YAL021C, strain ccr4, stronger effect = lower value 1.03 | locus YAL026C, strain drs2, stronger effect = lower value 1.03 | locus YAL030W, strain snc1, stronger effect = lower value 1.04 | locus YBL061C, strain skt5, stronger effect = lower value 1.04 | locus YBR009C, strain hhf1, stronger effect = lower value 1.01 | locus YBR021W, strain FUR4, stronger effect = lower value 1.01 | locus YBR023C, strain chs3, stronger effect = lower value 1.03 | locus YBR171W, strain sec66, stronger effect = lower value 1.04 | locus YBR229C, strain ROT2, stronger effect = lower value 1.01 | locus YBR231C, strain swc5, stronger effect = lower value 1.05 | locus YBR279W, strain paf1, stronger effect = lower value 1.02 | locus YCL011C, strain gbp2, stronger effect = lower value 1.02 | locus YCL016C, strain dcc1, stronger effect = lower value 1.03 | locus YCL029C, strain bik1, stronger effect = lower value 0.992 | locus YCL069W, strain vba3, stronger effect = lower value 1.04 | locus YCR088W, strain abp1, stronger effect = lower value 1.04 | locus YDL005C, strain med2, stronger effect = lower value 1.03 | locus YDL035C, strain GPR1, stronger effect = lower value 1 | locus YDL040C, strain nat1, stronger effect = lower value 1.03 | locus YDL074C, strain BRE1, stronger effect = lower value 1.02 | locus YDL101C, strain DUN1, stronger effect = lower value 0.999 | locus YDL134C, strain PPH21, stronger effect = lower value 1.01 | locus YDL185W, strain tfp1, stronger effect = lower value 0.957 | locus YDL192W, strain arf1, stronger effect = lower value 0.996 | locus YDR001C, strain nth1, stronger effect = lower value 1.03 | locus YDR069C, strain doa4, stronger effect = lower value 1.02 | locus YDR101C, strain arx1, stronger effect = lower value 1 | locus YDR137W, strain rgp1, stronger effect = lower value 1.04 | locus YDR150W, strain NUM1, stronger effect = lower value 0.981 | locus YDR159W, strain sac3, stronger effect = lower value 1.05 | locus YDR162C, strain NBP2, stronger effect = lower value 0.972 | locus YDR195W, strain ref2 1.11 | locus YDR297W, strain sur2, stronger effect = lower value 1.03 | locus YDR318W, strain mcm21, stronger effect = lower value 1 | locus YDR334W, strain swr1, stronger effect = lower value 1.03 | locus YDR335W, strain msn5, stronger effect = lower value 1.03 | locus YDR388W, stronger effect = lower value 1.01 | locus YDR392W, strain spt3, stronger effect = lower value 1.05 | locus YDR502C, strain sam2, stronger effect = lower value 0.994 | locus YEL003W, strain gim4, stronger effect = lower value 1.02 | locus YEL037C, strain rad23, stronger effect = lower value 1.04 | locus YEL061C, strain CIN8 (second series), stronger effect = lower value 1.02 | locus YEL061C, strain CIN8, stronger effect = lower value 1.01 | locus YER015W, strain faa2, stronger effect = lower value 1.03 | locus YER016W, strain bim1, stronger effect = lower value 1.02 | locus YER110C, stronger effect = lower value 1.01 | locus YER111C, strain swi4, stronger effect = lower value 1.05 | locus YER155C, strain BEM2 (second series), stronger effect = lower value 1.07 | locus YER155C, strain BEM2, stronger effect = lower value 1.01 | locus YER167W, strain BCK2, stronger effect = lower value 1.03 | locus YFR010W, strain ubp6, stronger effect = lower value 1.03 | locus YGL078C, strain dbp3, stronger effect = lower value 0.997 | locus YGL086W, strain mad1, stronger effect = lower value 1 | locus YGL167C, strain pmr1, stronger effect = lower value 1.03 | locus YGL173C, strain kem1, stronger effect = lower value 1.01 | locus YGL227W, strain vid30, stronger effect = lower value 1.04 | locus YGL240W, strain doc1, stronger effect = lower value 1.03 | locus YGL248W, strain PDE1, stronger effect = lower value 1.01 | locus YGL253W, strain hxk2, stronger effect = lower value 1.02 | locus YGR078C, strain PAC10, stronger effect = lower value 0.98 | locus YGR135W, strain pre9, stronger effect = lower value 0.982 | locus YGR229C, strain SMI1, stronger effect = lower value 1.01 | locus YGR252W, strain gcn5, stronger effect = lower value 0.98 | locus YHR013C, strain ard1, stronger effect = lower value 1.1 | locus YHR027C, strain rpn1, stronger effect = lower value 1.02 | locus YHR030C, strain SLT2, stronger effect = lower value 1.01 and 0.932 | locus YHR079C, strain IRE1 (second series), stronger effect = lower value 1 | locus YHR079C, strain IRE1, stronger effect = lower value 0.977 | locus YHR094C, strain hxt1, stronger effect = lower value 0.997 | locus YHR129C, strain ARP1, stronger effect = lower value 1.02 | locus YHR142W, strain chs7, stronger effect = lower value 1.02 | locus YHR200W, strain rpn10, stronger effect = lower value 0.998 | locus YIL066C, strain RNR3, stronger effect = lower value 0.998 | locus YIL073C, strain SPO22, stronger effect = lower value 0.97 | locus YIL125W, strain kgd1, stronger effect = lower value 1 | locus YIR030C, strain dcg1, stronger effect = lower value 0.996 | locus YJL092W, strain hpr5, stronger effect = lower value 1.03 | locus YJL095W, strain BCK1 (second series), stronger effect = lower value 1.04 | locus YJL095W, strain BCK1, stronger effect = lower value 1.04 and 0.974 | locus YJL115W, strain asf1, stronger effect = lower value 1.06 | locus YJL129C, strain trk1, stronger effect = lower value 1.08 | locus YJL134W, strain LCB3, stronger effect = lower value 1 | locus YJL154C, strain vps35, stronger effect = lower value 1.03 | locus YJL164C, strain tpk1, stronger effect = lower value 1.02 | locus YJL166W, strain qcr8, stronger effect = lower value 1.02 | locus YJL168C, strain set2, stronger effect = lower value 1 | locus YJL187C, strain SWE1 (second series), stronger effect = lower value 0.994 | locus YJR043C, strain POL32, stronger effect = lower value 0.999 | locus YJR066W, strain TOR1, stronger effect = lower value 0.942 | locus YJR075W, strain HOC1, stronger effect = lower value 1.02
